Tests used:
Experiment in all cases: DAPPL (digital affinity profiling via proximity ligation, sequencing); 10 mM Tris-HCl pH 7.5, 50 mM NaCl, 1 mM DTT, 4% glycerol, room temperature, 30 min; GST-TFs on glutathione beads, 16-mer random dsDNA library, 0.1% formaldehyde crosslink after washing; high values mean tight binding
[1] = target: T1, FEV (Homo sapiens, UniProt Q99581 1-238); conditions: protein: recombinant; tags: N-terminal GST; dsDNA, one strand shown
T1 sequence: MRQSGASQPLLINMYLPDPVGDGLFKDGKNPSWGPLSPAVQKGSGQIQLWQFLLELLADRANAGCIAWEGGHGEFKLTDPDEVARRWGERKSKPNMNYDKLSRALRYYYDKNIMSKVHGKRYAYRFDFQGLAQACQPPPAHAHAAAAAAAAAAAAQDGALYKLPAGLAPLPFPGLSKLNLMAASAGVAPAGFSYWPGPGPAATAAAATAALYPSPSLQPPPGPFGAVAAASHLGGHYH
In short: (§1)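 Binding signal is each hexamer's read frequency for a factor divided by its frequency in the tag-only sample. The factors were GST-fused human transcription factors from yeast, captured on glutathione beads, DNA-barcoded and pooled with that sample. Pools were incubated with 200 nmole of a random double-stranded 16-mer DNA library in Tris/NaCl/DTT/glycerol buffer at room temperature for 30 min, then washed, crosslinked with 0.1% formaldehyde, proximity-ligated with BsaI/T4 ligase (1 h, 37 °C), PCR-amplified and sequenced on an Illumina NextSeq500.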

[2] = target: ETV5 (Homo sapiens, UniProt P41161 1-510); conditions: protein: recombinant; tags: N-terminal GST; dsDNA, one strand shown
In short: as §1

[3] = target: HSF1 (Homo sapiens, UniProt Q00613 1-529); conditions: protein: recombinant; tags: N-terminal GST; chain copies: 3; dsDNA, one strand shown
In short: as §1

[4] = target: T2, SPIC (Homo sapiens, UniProt Q8N5J4 1-248); conditions: protein: recombinant; tags: N-terminal GST; dsDNA, one strand shown
T2 sequence: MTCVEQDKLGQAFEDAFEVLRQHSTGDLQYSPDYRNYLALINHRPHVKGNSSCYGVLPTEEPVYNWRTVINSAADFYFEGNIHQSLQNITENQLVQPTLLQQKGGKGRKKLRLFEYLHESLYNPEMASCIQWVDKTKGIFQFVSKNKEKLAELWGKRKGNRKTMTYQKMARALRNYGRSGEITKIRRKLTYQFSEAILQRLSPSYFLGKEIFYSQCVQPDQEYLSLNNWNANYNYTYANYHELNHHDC
In short: as §1

[5] = target: ELF4 (Homo sapiens, UniProt Q99607 1-663); conditions: protein: recombinant; tags: N-terminal GST; dsDNA, one strand shown
In short: as §1

[6] = target: T3, ELK4 (Homo sapiens, UniProt P28324-2 1-405); conditions: protein: recombinant; tags: N-terminal GST; dsDNA, one strand shown
T3 sequence: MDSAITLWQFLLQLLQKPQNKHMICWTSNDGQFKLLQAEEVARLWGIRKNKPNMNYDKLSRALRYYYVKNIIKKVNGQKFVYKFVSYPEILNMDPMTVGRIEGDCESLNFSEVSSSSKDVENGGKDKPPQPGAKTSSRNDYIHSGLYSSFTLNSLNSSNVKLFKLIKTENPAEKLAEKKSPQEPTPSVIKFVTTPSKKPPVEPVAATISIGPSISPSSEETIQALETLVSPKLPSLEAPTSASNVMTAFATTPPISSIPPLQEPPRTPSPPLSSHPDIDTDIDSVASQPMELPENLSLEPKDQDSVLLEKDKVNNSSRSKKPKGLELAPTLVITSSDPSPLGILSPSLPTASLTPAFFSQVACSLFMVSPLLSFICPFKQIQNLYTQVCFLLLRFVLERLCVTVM
In short: as §1

[7] = target: T4, ETV2 (Homo sapiens, UniProt O00321 1-342); conditions: protein: recombinant; tags: N-terminal GST; dsDNA, one strand shown
T4 sequence: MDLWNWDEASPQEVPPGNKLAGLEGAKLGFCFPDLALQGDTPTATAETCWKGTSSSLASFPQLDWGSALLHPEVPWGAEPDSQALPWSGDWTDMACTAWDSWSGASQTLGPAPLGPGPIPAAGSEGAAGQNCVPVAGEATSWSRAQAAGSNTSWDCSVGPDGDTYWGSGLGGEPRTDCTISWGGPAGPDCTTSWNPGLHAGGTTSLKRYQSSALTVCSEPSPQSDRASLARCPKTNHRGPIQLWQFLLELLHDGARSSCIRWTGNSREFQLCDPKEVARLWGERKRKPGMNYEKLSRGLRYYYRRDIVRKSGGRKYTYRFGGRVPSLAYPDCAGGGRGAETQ
In short: as §1

[8] = target: T5, ELF3 (Homo sapiens, UniProt P78545 1-371); conditions: protein: recombinant; tags: N-terminal GST; dsDNA, one strand shown
T5 sequence: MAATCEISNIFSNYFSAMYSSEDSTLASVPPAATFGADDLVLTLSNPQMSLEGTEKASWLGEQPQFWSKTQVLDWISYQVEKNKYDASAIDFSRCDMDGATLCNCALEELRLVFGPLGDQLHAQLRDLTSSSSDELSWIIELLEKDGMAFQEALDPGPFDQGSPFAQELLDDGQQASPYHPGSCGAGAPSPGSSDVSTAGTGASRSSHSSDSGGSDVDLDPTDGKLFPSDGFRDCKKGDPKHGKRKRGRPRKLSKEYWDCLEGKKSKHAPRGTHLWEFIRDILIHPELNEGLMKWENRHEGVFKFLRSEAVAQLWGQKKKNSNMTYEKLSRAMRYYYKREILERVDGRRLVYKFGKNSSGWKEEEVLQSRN
In short: as §1

[9] = target: CRX (Homo sapiens, UniProt O43186 1-299); conditions: protein: recombinant; tags: N-terminal GST; dsDNA, one strand shown
In short: as §1

[10] = target: ETV1 (Homo sapiens, UniProt P50549 1-477); conditions: protein: recombinant; tags: N-terminal GST; dsDNA, one strand shown
In short: as §1

ETV1, sequence (P50549 whole entry): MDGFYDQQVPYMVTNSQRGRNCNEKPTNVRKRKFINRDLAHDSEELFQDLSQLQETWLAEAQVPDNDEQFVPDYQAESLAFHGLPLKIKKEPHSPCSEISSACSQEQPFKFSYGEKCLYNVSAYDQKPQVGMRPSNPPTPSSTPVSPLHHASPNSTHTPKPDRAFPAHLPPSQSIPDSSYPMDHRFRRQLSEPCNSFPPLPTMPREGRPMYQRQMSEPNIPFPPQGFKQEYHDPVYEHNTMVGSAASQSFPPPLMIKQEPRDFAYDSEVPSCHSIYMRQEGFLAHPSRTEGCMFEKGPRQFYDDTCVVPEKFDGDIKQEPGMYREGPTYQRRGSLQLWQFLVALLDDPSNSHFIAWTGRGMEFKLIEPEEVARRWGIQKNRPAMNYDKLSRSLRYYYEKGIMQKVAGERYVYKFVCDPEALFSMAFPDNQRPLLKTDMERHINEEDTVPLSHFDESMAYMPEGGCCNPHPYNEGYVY
ELF4, sequence (Q99607 whole entry): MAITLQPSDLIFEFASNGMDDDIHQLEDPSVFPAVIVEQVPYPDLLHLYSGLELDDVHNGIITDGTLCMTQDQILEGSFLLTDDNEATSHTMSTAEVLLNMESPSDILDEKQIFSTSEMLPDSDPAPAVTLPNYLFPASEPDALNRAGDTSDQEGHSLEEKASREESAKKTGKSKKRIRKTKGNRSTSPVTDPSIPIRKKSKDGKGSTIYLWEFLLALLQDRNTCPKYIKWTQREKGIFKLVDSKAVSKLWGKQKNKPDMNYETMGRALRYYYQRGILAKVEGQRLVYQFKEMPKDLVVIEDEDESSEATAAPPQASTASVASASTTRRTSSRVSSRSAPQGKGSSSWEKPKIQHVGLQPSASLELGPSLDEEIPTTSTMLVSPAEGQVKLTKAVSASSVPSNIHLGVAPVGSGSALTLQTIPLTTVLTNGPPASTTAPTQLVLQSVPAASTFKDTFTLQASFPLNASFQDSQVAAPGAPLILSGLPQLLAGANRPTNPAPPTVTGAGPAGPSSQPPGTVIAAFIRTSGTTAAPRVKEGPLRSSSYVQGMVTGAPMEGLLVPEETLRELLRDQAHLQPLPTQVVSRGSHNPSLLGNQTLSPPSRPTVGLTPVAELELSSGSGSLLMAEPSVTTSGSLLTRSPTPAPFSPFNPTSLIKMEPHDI
ETV5, sequence (P41161 whole entry): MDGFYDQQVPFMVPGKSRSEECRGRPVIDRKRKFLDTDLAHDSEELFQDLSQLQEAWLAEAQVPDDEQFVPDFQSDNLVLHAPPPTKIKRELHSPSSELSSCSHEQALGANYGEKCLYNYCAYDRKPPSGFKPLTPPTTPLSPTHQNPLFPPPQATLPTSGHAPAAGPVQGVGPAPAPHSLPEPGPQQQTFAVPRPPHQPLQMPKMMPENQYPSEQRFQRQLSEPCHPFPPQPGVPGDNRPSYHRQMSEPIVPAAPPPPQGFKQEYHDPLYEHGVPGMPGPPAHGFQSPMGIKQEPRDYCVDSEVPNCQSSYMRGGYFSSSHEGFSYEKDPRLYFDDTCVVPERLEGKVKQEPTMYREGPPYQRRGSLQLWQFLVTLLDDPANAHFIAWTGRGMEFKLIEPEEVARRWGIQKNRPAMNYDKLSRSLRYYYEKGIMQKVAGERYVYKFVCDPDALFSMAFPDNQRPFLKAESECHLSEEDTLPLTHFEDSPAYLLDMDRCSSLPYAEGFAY
CRX, sequence (O43186 whole entry): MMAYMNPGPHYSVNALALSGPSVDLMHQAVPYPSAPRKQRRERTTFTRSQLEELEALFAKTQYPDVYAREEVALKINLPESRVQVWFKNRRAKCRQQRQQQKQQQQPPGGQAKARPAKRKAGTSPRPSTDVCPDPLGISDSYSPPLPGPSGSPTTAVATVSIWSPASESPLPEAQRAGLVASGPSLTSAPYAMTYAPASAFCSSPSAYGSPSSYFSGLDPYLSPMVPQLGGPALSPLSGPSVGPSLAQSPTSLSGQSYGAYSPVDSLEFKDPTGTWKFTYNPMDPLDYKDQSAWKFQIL
HSF1, sequence (Q00613 whole entry): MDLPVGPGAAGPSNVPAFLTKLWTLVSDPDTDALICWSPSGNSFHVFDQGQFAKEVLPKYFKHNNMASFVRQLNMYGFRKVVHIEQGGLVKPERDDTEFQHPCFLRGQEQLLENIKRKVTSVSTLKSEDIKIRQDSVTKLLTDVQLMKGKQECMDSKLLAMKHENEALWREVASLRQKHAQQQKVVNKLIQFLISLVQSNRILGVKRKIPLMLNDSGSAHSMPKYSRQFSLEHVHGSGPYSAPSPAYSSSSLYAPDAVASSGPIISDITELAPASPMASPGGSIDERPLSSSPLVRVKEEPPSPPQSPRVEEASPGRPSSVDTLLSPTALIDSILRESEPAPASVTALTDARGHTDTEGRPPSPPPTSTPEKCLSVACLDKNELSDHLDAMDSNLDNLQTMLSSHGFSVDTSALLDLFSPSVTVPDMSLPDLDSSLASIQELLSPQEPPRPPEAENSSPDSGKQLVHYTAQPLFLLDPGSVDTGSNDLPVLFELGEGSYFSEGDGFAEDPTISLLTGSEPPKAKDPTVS

## AAGAAC
[1]
  binding signal: 1.19 fold enrichment (6-mer frequency, TF over GST control)
[2]
  binding signal: 1.16 fold enrichment (6-mer frequency, TF over GST control)
[3]
  binding signal: 1.63 fold enrichment (6-mer frequency, TF over GST control)
[4]
  binding signal: 1.24 fold enrichment (6-mer frequency, TF over GST control)
[5]
  binding signal: 1.2 fold enrichment (6-mer frequency, TF over GST control)
[6]
  binding signal: 1.18 fold enrichment (6-mer frequency, TF over GST control)
[7]
  binding signal: 1.13 fold enrichment (6-mer frequency, TF over GST control)
[8]
  binding signal: 1.16 fold enrichment (6-mer frequency, TF over GST control)
[9]
  binding signal: 1.28 fold enrichment (6-mer frequency, TF over GST control)
[10]
  binding signal: 1.22 fold enrichment (6-mer frequency, TF over GST control)

— PMC7862700, “An all-to-all approach to the identification of sequence-specific readers for epigenetic DNA modifications on cytosine”
